Most compounds without a hit are left out; they make up all but 2.9% or so of the library.
POLB inh: inhibitors of human DNA polymerase beta | Potency, µM (series often up to 114 µM), most hits filed as inhibitors | Pol beta primer extension/strand displacement, fluorescence kinetic | hit rate 1.3% among 340,000
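Pol beta (10 nM) was preincubated with compound for 15 min at room temperature. The reaction was then started with 50 nM substrate and read immediately and after a further 10 min at room temperature.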
PI5P4Ka inh: PI5P4K alpha (human) kinase inhibition. P48426. PI5P4Kalpha enzyme, ADP-Glo luminescence, 60 min; stronger effect = lower value. hit rate 1.2% among 330,000. AID 652105. max response, %; active = max response of -50% or lower; inconclusive = between -30% and -50%; inactive = -30% or higher; note: value at the top dose of about 77 µM
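qHTS, 1536-well: enzyme/substrate mix, compound by pin tool, 5 microM ATP final; RT 60 min; ADP-Glo reagents 1 (45 min) then 2 (30 min); luminescence.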
POLH inh: DNA polymerase eta (human) inhibition; recombinant Pol eta, fluorescent DNA replication assay; AID 588591; Q9Y253; Potency, µM (series often up to 114 µM), hits mostly inhibitors; hit rate 1.2% among 390,000
Target sequence (Q9Y253 whole entry, looked up): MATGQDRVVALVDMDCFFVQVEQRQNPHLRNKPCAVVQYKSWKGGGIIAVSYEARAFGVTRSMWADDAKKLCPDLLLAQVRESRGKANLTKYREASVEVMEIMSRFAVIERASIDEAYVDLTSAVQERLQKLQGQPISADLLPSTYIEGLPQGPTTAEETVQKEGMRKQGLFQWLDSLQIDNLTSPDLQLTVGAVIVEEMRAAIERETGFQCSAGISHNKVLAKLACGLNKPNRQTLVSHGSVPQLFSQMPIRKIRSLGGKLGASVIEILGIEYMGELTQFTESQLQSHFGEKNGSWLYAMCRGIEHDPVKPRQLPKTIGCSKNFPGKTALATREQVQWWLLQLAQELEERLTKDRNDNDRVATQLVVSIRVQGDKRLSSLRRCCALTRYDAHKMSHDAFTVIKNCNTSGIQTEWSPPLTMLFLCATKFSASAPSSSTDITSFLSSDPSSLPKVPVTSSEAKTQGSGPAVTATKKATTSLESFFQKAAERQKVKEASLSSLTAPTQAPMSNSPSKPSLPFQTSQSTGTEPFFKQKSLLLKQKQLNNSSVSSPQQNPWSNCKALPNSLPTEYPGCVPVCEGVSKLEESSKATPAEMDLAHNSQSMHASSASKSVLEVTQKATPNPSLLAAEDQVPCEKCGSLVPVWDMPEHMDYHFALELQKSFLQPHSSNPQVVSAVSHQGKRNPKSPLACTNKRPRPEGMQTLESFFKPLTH
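Pol eta (10 nM) was preincubated with compounds for 15 min at room temperature, after which fluorescent replication substrate (50 nM final) was added to start the reaction. Fluorescence was read kinetically at 0 and 10 min.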
12-LOX inh: blocks human arachidonate 12S-lipoxygenase. P18054. purified 12hLO, xylenol orange hydroperoxide absorbance. Potency, µM (top dose mostly 108 µM), hits mostly inhibitors. hit rate 1.1% among 580,000. AID 1671190
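Purified human 12hLO at 150 nM in 25 mM Hepes, 0.01% Triton X-100, pH 7.0, preincubated 15 min at room temperature with compound. Reaction started with 40 uM arachidonic acid, 30 min at room temperature. Hydroperoxide measured by Fe-xylenol orange, 573/405 nm absorbance ratio.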
Pol kappa inh: inhibitors of human DNA polymerase kappa; Potency, µM (highest dose often 107 µM), hits mostly inhibitors; hit rate 0.53% among 400,000; Q9UBT6; purified Pol kappa, fluorescent DNA synthesis assay, 10 min
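Enzyme at 10 nM met test compounds for 15 min at room temperature. Substrate addition (50 nM final) began the reaction, which was monitored by fluorescence at 0 and 10 min.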
Pol iota inh: DNA polymerase iota (human) inhibition | Q9UNA4 | Pol iota fluorescent replication assay, 10 min | Potency, µM (series often up to 115 µM), actives largely listed as inhibitors | hit rate 1% among 390,000
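Fluorescent replication assay read twice, at 0 min and 10 min after adding 50 nM (final) substrate. Enzyme (10 nM) and compounds were first incubated 15 min at room temperature; enzyme-free buffer wells were negative controls.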
A number is an active result. Unless noted, calls come from the whole dose curve; as a rule, active = well fitted inhibition curve with a large enough effect; inconclusive = small, poorly fitted or top-dose-only effect, or another doubt; inactive = no such curve, though single readings can be large or run the other way.

What do the screens show for `CC(=O)c1ccc(CC(=O)O)s1`?
12-LOX inh: inactive

What do the screens show for `O=C(O)c1ccc(/C=N/Nc2cccc(C(F)(F)F)c2)cc1`?
POLB inh: inactive; PI5P4Ka inh: inactive; POLH inh: inactive; 12-LOX inh: 45µM; Pol kappa inh: inactive; Pol iota inh: inactive

How did CCCCN(CCCC)C(=O)Cn1cnc2c1c(=O)n(C)c(=O)n2C do in these assays?
12-LOX inh: inactive

Results for CCN(CC)C(=O)C(c1ccccc1)N1CCN(S(=O)(=O)c2cccs2)CC1 (configuration not stated) ?
12-LOX inh: inactive

Results for Cn1c(=O)ccn(CC(=O)Nc2nc(C(C)(C)C)cs2)c1=O ?
12-LOX inh: inactive

What do the screens show for `Cc1ccc(NC(=O)c2nc3ccccc3nc2N2CCN(C)CC2)cc1C`?
12-LOX inh: inactive

What do the screens show for `Nc1nc2ccc([N+](=O)[O-])c(N)c2s1`?
POLB inh: inactive; PI5P4Ka inh: -58; POLH inh: inactive; 12-LOX inh: inconclusive; Pol kappa inh: inactive; Pol iota inh: inactive

How did CCN(C(=O)c1cccs1)C1CC1 do in these assays?
12-LOX inh: inactive

Results for C=CCN(CC=C)c1cnn(-c2nc3ccccc3[nH]2)c(=O)c1Cl ?
POLB inh: 0.22µM; POLH inh: inactive; 12-LOX inh: inactive; Pol kappa inh: inactive; Pol iota inh: inactive

Results for CCOC(=O)c1nn(-c2ccc(C)cc2)c(=O)c2c(N)scc12 ?
POLB inh: inactive; PI5P4Ka inh: inactive; POLH inh: inconclusive; 12-LOX inh: 25µM; Pol kappa inh: inactive; Pol iota inh: inconclusive

How did COc1ccccc1C1C(C(=O)OCc2ccccc2)=C(C)NC2=C1C(=O)CCC2 (configuration not stated) do in these assays?
12-LOX inh: inactive

What do the screens show for `CCOc1ccc(-c2nc(=S)[nH][nH]2)cc1`?
POLB inh: inactive; PI5P4Ka inh: inconclusive; POLH inh: inactive; 12-LOX inh: 25µM; Pol kappa inh: inactive; Pol iota inh: inactive

Results for COC(=O)CNC(=O)C1CCCN1C(=O)OC(C)(C)C (configuration not stated) ?
POLB inh: inactive; POLH inh: inactive; 12-LOX inh: inactive; Pol kappa inh: inactive; Pol iota inh: inactive

Results for COc1cccc(-c2cc(=O)[nH]c(Nc3nc(C)c4cccc(C)c4n3)n2)c1 ?
12-LOX inh: inactive

Results for Clc1ccccc1N/N=C/c1ccc2c(c1)OCO2 ?
POLB inh: inactive; PI5P4Ka inh: inactive; POLH inh: inactive; 12-LOX inh: 35µM; Pol kappa inh: inactive; Pol iota inh: inactive

What do the screens show for `O=C1CSC(=S)N1/N=C/c1cc(Br)ccc1O`?
POLB inh: inactive

Results for Cn1c(SCC(=O)c2ccc(O)c(O)c2)nnc1-c1cccs1 ?
POLB inh: 3.55µM; PI5P4Ka inh: inactive; POLH inh: 22.4µM; 12-LOX inh: inconclusive; Pol kappa inh: 79.4µM; Pol iota inh: 28.2µM

What do the screens show for `Cc1nc(CC(=O)N/N=C/c2ccc(OCC(=O)O)cc2)cs1`?
POLB inh: inactive; PI5P4Ka inh: inactive; POLH inh: inactive; 12-LOX inh: inactive; Pol kappa inh: inactive; Pol iota inh: inactive

What do the screens show for `CC(/C=C1\SC(=S)N(NS(=O)(=O)c2ccccc2)C1=O)=C\c1ccccc1`?
POLB inh: inactive; PI5P4Ka inh: inconclusive; POLH inh: 79µM; 12-LOX inh: inconclusive; Pol kappa inh: inactive; Pol iota inh: inconclusive

Results for O=C(O)CC/C(=N/NC(=O)c1cn(-c2ccccc2)nc1-c1ccccc1)C(=O)O ?
POLB inh: inactive; PI5P4Ka inh: inactive; POLH inh: inactive; 12-LOX inh: inactive; Pol kappa inh: inactive; Pol iota inh: 25µM

Results for C[C@H](CO)N1C[C@H](C)[C@@H](CN(C)S(=O)(=O)c2ccc(F)cc2)Oc2ncc(Br)cc2C1=O ?
12-LOX inh: inactive

How did CN1CC(O)C2=CC(=O)C(=O)C=C21 (configuration not stated) do in these assays?
12-LOX inh: inconclusive; Pol kappa inh: 0.32µM

How did COCCNc1ncnc2c1cnn2-c1ccc(Cl)cc1 do in these assays?
POLB inh: inactive; PI5P4Ka inh: inactive; POLH inh: inactive; 12-LOX inh: 14µM; Pol kappa inh: inactive; Pol iota inh: inactive

How did O=c1[nH]c2ccc(-c3csc(NC4CCCC4)n3)cc2[nH]1 do in these assays?
12-LOX inh: 35µM

How did Cc1ccc(Cn2cc(-c3ccncc3)cc2C(=O)NCC2CC2)cc1 do in these assays?
12-LOX inh: inactive

How did S=C(Nc1ccc2nsnc2c1)N1CCCCC1 do in these assays?
POLB inh: inactive; PI5P4Ka inh: inactive; POLH inh: inactive; 12-LOX inh: inconclusive; Pol kappa inh: inactive; Pol iota inh: 3.5µM

Results for COc1ccccc1NC(=S)NC1CCC(CC2CCC(NC(=S)Nc3ccccc3OC)CC2)CC1 (configuration not stated) ?
POLB inh: inactive; PI5P4Ka inh: inactive; POLH inh: inactive; 12-LOX inh: 32µM; Pol kappa inh: inactive; Pol iota inh: inactive

How did CN(C)CC1CCC/C(=C\c2ccc(OC(=O)/C=C/c3ccccc3)cc2)C1=O (configuration not stated) do in these assays?
PI5P4Ka inh: inactive; POLH inh: inconclusive; 12-LOX inh: inconclusive; Pol kappa inh: inactive; Pol iota inh: inactive

Results for CC1CCc2sc(C(=O)N/N=C3/CCCCc4ccccc43)cc2C1 (configuration not stated) ?
12-LOX inh: 1.26µM

What do the screens show for `NC(=O)c1ccc(NC(=O)CCc2nc3sc4c(c3c(=O)[nH]2)CCCC4)cc1`?
PI5P4Ka inh: inactive; POLH inh: inconclusive; 12-LOX inh: inactive; Pol kappa inh: inactive; Pol iota inh: inconclusive

What do the screens show for `CC1CCc2sc(-c3n[nH]c(=S)o3)cc2C1` (configuration not stated)?
POLB inh: inactive; PI5P4Ka inh: -68; POLH inh: inactive; 12-LOX inh: inconclusive; Pol kappa inh: inactive; Pol iota inh: inactive

Results for CC(=O)c1cccc(NC(=S)NC(=O)c2ccccc2)c1 ?
POLB inh: inactive; PI5P4Ka inh: inactive; POLH inh: inactive; 12-LOX inh: inconclusive; Pol kappa inh: inactive; Pol iota inh: inactive

How did O=C(CSc1ccc(-c2ccco2)nn1)c1cccc([N+](=O)[O-])c1 do in these assays?
POLB inh: 28µM; PI5P4Ka inh: -64; POLH inh: inconclusive; 12-LOX inh: inactive; Pol kappa inh: inconclusive; Pol iota inh: 13µM

How did CC(=O)Nc1ccc(S(=O)(=O)N2CCN(c3ccc(NCc4ccccc4)nn3)CC2)cc1 do in these assays?
12-LOX inh: inactive

How did CCOC(=O)C1(CC2CC2)CCN(Cc2ccc(OC)cc2F)CC1 do in these assays?
POLB inh: 89.1µM; PI5P4Ka inh: inactive; POLH inh: inactive; 12-LOX inh: inactive; Pol kappa inh: inactive; Pol iota inh: inactive

Results for CC(C)(C)SCC(=O)N1CCCC(O)C1 (configuration not stated) ?
12-LOX inh: inactive

What do the screens show for `COc1ccc(C(C(=O)NCc2ccccc2)n2c(=O)c(-c3ccco3)nc3ccccc32)cc1` (configuration not stated)?
PI5P4Ka inh: inconclusive; 12-LOX inh: 39.8µM

Screening data from PubChem.
